Common to all, as to settings: concentration: 10 µM; 24 h
Experiment [1] deals with HCC1569. Nature of the experiment: cell number relative to DMSO (% of DMSO); higher = more cells (less growth inhibition / toxicity). The gist of the method: (§1)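 Treatment: HCC1569 and TDF cells, 800 per well in 384-well plates with RPMI and 10% FBS, were given compounds at 10 µM for 24 h at 37 °C, in triplicate. Readout: after 3.7% formaldehyde fixation, cells were stained with a rabbit anti-H1.0 antibody, an AlexaFluor 647 secondary and DAPI. Reported values are H1.0 nuclear intensity or cell number as percent of the plate control, taken as the median of replicates, with positional smoothing for HCC1569.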

Experiment [2] has as its system TDF. Described as above. In a few lines: as §1
Experiment [3] concerns TDF. Nature of the experiment: H1.0 immunofluorescence intensity relative to DMSO (% of DMSO); higher = stronger H1.0 induction, active = 120 or more. In a few lines:
as §1

Experiment [4] deals with HCC1569. Kind of experiment: H1.0 immunofluorescence intensity relative to DMSO (% of DMSO); higher = stronger H1.0 induction, active = 140 or more. The gist of the method: as §1

± gives the standard deviation of the averaged measurements.
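For H1.0 immunofluorescence intensity relative to DMSO in this document: TDF is a line of transformed human dermal fibroblasts of mesenchymal origin.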
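For cell number relative to DMSO in this document: TDF denotes transformed human dermal fibroblasts of mesenchymal origin.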

With `COc1ccc2c(c1)c(CC(=O)O)c(C)n2Cc1ccc(Cl)cc1` [1-(4-Chlorobenzyl)-5-methoxy-2-methylindole-3-acetic acid], the cell number in experiment [1] is 104; in experiment [2] it was 91. For the same compound, the H1.0 immunofluorescence intensity in experiment [3] was 96.8 (inactive); in experiment [4] it was 103 (inactive).
For the compound `COCCCCCCCCCCCC(=O)O` [12-Methoxydodecanoic acid], the cell number in experiment [1] came out at 101 ± 1.2; in experiment [2], 95.9 ± 11. The H1.0 immunofluorescence intensity in experiment [3] was 95.5 (inactive); in experiment [4], 98.5 (inactive).
`CN1C2CCC1CC(NC(=O)c1nn(C)c3ccccc13)C2.O=C(O)C=CC(=O)O` (stereo not given) [LY-278,584 maleate]: the cell number in experiment [1] turned out to be 104; in experiment [2], 94.8. Also, the figures for the H1.0 immunofluorescence intensity in experiment [3] and in experiment [4] were 99.1 (inactive) and 93 (inactive), respectively.
Take `NC(N)=NC(N)=Nc1ccccc1` [1-Phenylbiguanide]: the cell number in experiment [1] is 105; in experiment [2], 114. Besides, the H1.0 immunofluorescence intensity in experiment [3] is 89.2 (inactive); in experiment [4] it was 84.1 (inactive).
For the compound `CCCCN1CCC(n2c(=O)[nH]c3ccccc32)CC1.O=C(O)C(=O)O` [NS 521 oxalate], the cell number in experiment [1] was found to be 98; in experiment [2], 102. Besides, the H1.0 immunofluorescence intensity was 86.7 (inactive) in experiment [3] and 98.3 (inactive) in experiment [4].
As for `CSc1ccc2c(c1)N(CCC1CCCCN1C)c1ccccc1S2` (stereo not given) [Thioridazine], the cell number in experiment [1] and in experiment [2] was 102 in each case. In addition, the figures for the H1.0 immunofluorescence intensity in experiment [3] and in experiment [4] were 105 (inactive) and 133 (inactive), respectively.
As for `COc1ccccc1N1CCN(CCN(C(=O)c2ccc(I)cc2)c2ccccn2)CC1.Cl` [p-MPPI hydrochloride], the cell number in experiment [1] was determined as 97.4; in experiment [2], 96.3. In addition, the results for the H1.0 immunofluorescence intensity in experiment [3] and in experiment [4] were 96.6 (inactive) and 93.4 (inactive), respectively.
Consider `Cc1ncc(Cl)cc1NCc1ccc(C(=O)N[C@@H](CC2CCCC2)C(=O)NC2CC2)s1`, for which the results for the cell number in experiment [1] and in experiment [2] were 96.6 and 96.1, respectively. In addition, the H1.0 immunofluorescence intensity in experiment [3] was 99.9 (inactive); in experiment [4], 101 (inactive).
For the compound `C[C@H](O)[C@H](O)[C@H]1CNc2[nH]c(N)nc(=O)c2N1.Cl.Cl`, the figures for the cell number in experiment [1] and in experiment [2] were 103 and 97.2, respectively. The H1.0 immunofluorescence intensity was 92.5 (inactive) in experiment [3] and 97 (inactive) in experiment [4].
On to `CCCC1CC(C(=O)NC(C(C)O)C2OC(SC)C(O)C(O)C2O)N(C)C1` (stereo not given) [Lincomycin], for which the results for the cell number in experiment [1] and in experiment [2] were 103 ± 1.5 and 113 ± 2.2, respectively. Further, the values for the H1.0 immunofluorescence intensity in experiment [3] and in experiment [4] were 93.1 (inactive) and 93 (inactive), respectively.
Take `COC1CC2CCC(C)C(O)(O2)C(=O)C(=O)N2CCCCC2C(=O)OC(C(C)CC2CCC(O)C(OC)C2)CC(=O)C(C)C=C(C)C(O)C(OC)C(=O)C(C)CC(C)C=CC=CC=C1C` (stereo not given) [Rapamycin]: the cell number was 96.2 ± 5.5 in experiment [1] and 92.4 ± 8.9 in experiment [2]. In addition, the H1.0 immunofluorescence intensity is 86.7 (inactive) in experiment [3] and 108 (inactive) in experiment [4].
Take `Cc1ccc(C(=O)Nc2ccc(S(=O)(=O)[O-])c3cc(S(=O)(=O)[O-])cc(S(=O)(=O)[O-])c23)cc1NC(=O)c1cccc(NC(=O)Nc2cccc(C(=O)Nc3cc(C(=O)Nc4ccc(S(=O)(=O)[O-])c5cc(S(=O)(=O)[O-])cc(S(=O)(=O)[O-])c45)ccc3C)c2)c1.[Na+].[Na+].[Na+].[Na+].[Na+].[Na+]` [Suramin hexasodium]: the cell number in experiment [1] and in experiment [2] was 101 each time. Further, the H1.0 immunofluorescence intensity in experiment [3] was 98.5 (inactive); in experiment [4], 102 (inactive).
Regarding `Cc1cc(C)c(NC(=O)CC(CC(=O)[O-])c2cccc3ccccc23)c(C(=O)N2CCC3(CCCC3)CC2)c1.[Na+]` (stereo not given), the cell number in experiment [1] turned out to be 105; in experiment [2] it was 102. Further, the H1.0 immunofluorescence intensity in experiment [3] was 101 (inactive); in experiment [4], 99.8 (inactive).
On to `N#Cc1c(N(CC(=O)[O-])CC(=O)[O-])sc(C(=O)[O-])c1CC(=O)[O-].[Sr+2].[Sr+2]`, for which the cell number was 100 in experiment [1] and 109 in experiment [2]. The H1.0 immunofluorescence intensity was 86.6 (inactive) in experiment [3] and 105 (inactive) in experiment [4].
For `CC(C)NCC(O)COc1cccc2[nH]ccc12` (stereo not drawn) [S(-)-Pindolol], in that order: 102, 107, 84.4 (inactive) and 98.4 (inactive).
On to `CNCCNS(=O)(=O)c1cccc2cnccc12.Cl.Cl` [H-8 dihydrochloride], for which the cell number in experiment [1] was 105; in experiment [2], 101. The H1.0 immunofluorescence intensity was 91.8 (inactive) in experiment [3] and 77.5 (inactive) in experiment [4].
In the case of `CN(C)CCC=C1c2ccccc2CCc2ccccc21.Cl` [Amitriptyline hydrochloride], the cell number in experiment [1] and in experiment [2] was 100 throughout. Moreover, the H1.0 immunofluorescence intensity is 104 (inactive) in experiment [3] and 94.1 (inactive) in experiment [4].
For the compound `Nc1ncnc2c1nc(Sc1ccc(Cl)cc1)n2C1OC2COP(=O)([O-])OC2C1O.[Na+]` (stereo not given) [8-(4-Chlorophenylthio)-cAMP sodium], the cell number in experiment [1] is 104; in experiment [2], 106. The H1.0 immunofluorescence intensity was 93.1 (inactive) in experiment [3] and 85.1 (inactive) in experiment [4].
Regarding `CN1CCN(c2ccc3c(c2)NC(=C2C(=O)N=c4cccc(F)c4=C2N)N3)CC1`, the cell number worked out at 81.3 in experiment [1] and 72.6 in experiment [2]. Moreover, the H1.0 immunofluorescence intensity was 93.5 (inactive) in experiment [3] and 149 (active) in experiment [4].
As to `CNCCC(Oc1ccccc1C)c1ccccc1` (stereo not given) [Tomoxetine], the cell number in experiment [1] was 101; in experiment [2], 112. Moreover, the results for the H1.0 immunofluorescence intensity in experiment [3] and in experiment [4] were 103 (inactive) and 102 (inactive), respectively.
